Experimental data published in article PMC7862700, “An all-to-all approach to the identification of sequence-specific readers for epigenetic DNA modifications on cytosine”.

Columns and labels:
Experiment in all cases: DAPPL (digital affinity profiling via proximity ligation, sequencing); 10 mM Tris-HCl pH 7.5, 50 mM NaCl, 1 mM DTT, 4% glycerol, room temperature, 30 min; GST-TFs on glutathione beads, 16-mer random dsDNA library, 0.1% formaldehyde crosslink after washing; high values mean tight binding
FEV = biological target: T1, FEV (Homo sapiens, UniProt Q99581 1-238); conditions: protein: recombinant; tags: N-terminal GST; dsDNA, one strand shown
T1 sequence: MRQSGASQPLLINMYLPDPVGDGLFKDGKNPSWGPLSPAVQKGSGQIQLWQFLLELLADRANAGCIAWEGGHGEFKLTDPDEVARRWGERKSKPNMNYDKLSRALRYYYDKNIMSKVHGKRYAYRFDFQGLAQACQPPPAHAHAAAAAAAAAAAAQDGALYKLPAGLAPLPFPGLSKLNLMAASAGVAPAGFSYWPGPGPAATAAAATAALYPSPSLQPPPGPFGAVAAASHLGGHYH
Summary of the method: (§1)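 Human transcription factors were made in yeast as GST fusions, captured on glutathione beads and barcoded with DNA. With a tag-only sample included, the pool was incubated with 200 nmole of a random double-stranded 16-mer DNA library in Tris/NaCl/DTT/glycerol buffer at room temperature for 30 min, then crosslinked with 0.1% formaldehyde after washing, ligated by proximity, amplified and sequenced. For binding signal, each hexamer's read frequency for a factor is divided by its frequency for the tag-only sample.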

ETV5 = ETV5 (Homo sapiens, UniProt P41161 1-510); conditions: protein: recombinant; tags: N-terminal GST; dsDNA, one strand shown
Summary of the method: as §1

HSF1 = HSF1 (Homo sapiens, UniProt Q00613 1-529); conditions: protein: recombinant; tags: N-terminal GST; chain copies: 3; dsDNA, one strand shown
Summary of the method: as §1

SPIC = biological target: T2, SPIC (Homo sapiens, UniProt Q8N5J4 1-248); conditions: protein: recombinant; tags: N-terminal GST; dsDNA, one strand shown
T2 sequence: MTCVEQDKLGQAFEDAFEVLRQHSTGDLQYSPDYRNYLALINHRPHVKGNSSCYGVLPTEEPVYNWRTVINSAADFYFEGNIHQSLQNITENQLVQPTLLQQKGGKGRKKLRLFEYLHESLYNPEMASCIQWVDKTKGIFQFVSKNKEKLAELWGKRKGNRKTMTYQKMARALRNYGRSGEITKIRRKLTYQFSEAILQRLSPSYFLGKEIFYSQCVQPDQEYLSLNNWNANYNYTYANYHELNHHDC
Summary of the method: as §1

ELF4 = ELF4 (Homo sapiens, UniProt Q99607 1-663); conditions: protein: recombinant; tags: N-terminal GST; dsDNA, one strand shown
Summary of the method: as §1

ELK4 = biological target: T3, ELK4 (Homo sapiens, UniProt P28324-2 1-405); conditions: protein: recombinant; tags: N-terminal GST; dsDNA, one strand shown
T3 sequence: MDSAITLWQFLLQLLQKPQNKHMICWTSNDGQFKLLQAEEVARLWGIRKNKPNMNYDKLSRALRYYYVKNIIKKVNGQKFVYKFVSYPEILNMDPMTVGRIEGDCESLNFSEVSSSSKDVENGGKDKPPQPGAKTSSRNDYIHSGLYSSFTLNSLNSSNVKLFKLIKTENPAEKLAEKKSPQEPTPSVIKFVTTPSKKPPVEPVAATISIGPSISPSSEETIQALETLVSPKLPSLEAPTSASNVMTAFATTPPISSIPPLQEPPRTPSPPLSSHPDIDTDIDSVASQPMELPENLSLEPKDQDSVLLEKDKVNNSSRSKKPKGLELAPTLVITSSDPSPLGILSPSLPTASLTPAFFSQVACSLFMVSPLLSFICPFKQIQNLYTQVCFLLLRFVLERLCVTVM
Summary of the method: as §1

ETV2 = biological target: T4, ETV2 (Homo sapiens, UniProt O00321 1-342); conditions: protein: recombinant; tags: N-terminal GST; dsDNA, one strand shown
T4 sequence: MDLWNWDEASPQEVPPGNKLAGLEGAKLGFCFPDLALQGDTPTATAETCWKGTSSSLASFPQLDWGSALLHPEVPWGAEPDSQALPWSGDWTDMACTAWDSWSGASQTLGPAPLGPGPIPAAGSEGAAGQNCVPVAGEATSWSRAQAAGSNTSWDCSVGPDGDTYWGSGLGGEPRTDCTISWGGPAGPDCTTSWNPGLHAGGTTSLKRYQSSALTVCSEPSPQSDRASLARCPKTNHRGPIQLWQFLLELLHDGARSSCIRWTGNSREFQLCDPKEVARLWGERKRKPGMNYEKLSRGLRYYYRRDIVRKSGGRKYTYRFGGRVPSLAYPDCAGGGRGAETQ
Summary of the method: as §1

ELF3 = biological target: T5, ELF3 (Homo sapiens, UniProt P78545 1-371); conditions: protein: recombinant; tags: N-terminal GST; dsDNA, one strand shown
T5 sequence: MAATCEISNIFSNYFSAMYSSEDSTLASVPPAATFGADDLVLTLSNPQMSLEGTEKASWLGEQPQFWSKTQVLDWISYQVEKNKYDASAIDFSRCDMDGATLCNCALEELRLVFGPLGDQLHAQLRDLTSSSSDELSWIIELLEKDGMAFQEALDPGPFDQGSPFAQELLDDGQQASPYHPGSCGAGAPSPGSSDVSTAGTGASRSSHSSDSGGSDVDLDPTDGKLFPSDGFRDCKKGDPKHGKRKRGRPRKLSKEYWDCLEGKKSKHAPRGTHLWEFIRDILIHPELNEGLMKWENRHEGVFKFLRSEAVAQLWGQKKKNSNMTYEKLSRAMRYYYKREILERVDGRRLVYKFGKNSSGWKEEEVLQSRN
Summary of the method: as §1

CRX = CRX (Homo sapiens, UniProt O43186 1-299); conditions: protein: recombinant; tags: N-terminal GST; dsDNA, one strand shown
Summary of the method: as §1

Chain of ELF4 (Q99607 whole entry): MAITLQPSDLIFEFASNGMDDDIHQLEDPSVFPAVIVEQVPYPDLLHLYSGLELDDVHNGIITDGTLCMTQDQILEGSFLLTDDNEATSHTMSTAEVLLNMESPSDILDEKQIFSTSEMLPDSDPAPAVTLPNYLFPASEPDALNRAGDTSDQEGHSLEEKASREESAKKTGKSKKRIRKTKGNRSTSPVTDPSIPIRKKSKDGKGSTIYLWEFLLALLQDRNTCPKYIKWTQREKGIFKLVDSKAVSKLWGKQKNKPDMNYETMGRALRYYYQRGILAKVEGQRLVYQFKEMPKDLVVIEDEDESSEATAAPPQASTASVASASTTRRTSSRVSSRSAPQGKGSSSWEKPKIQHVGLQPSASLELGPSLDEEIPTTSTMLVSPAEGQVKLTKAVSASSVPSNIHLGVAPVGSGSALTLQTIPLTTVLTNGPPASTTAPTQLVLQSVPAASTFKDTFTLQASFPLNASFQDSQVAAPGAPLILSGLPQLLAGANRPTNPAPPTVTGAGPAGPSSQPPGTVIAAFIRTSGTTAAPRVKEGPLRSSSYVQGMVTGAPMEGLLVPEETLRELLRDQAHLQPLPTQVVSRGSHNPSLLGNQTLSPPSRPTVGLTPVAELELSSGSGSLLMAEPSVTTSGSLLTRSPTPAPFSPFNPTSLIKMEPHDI
Chain of CRX (O43186 whole entry): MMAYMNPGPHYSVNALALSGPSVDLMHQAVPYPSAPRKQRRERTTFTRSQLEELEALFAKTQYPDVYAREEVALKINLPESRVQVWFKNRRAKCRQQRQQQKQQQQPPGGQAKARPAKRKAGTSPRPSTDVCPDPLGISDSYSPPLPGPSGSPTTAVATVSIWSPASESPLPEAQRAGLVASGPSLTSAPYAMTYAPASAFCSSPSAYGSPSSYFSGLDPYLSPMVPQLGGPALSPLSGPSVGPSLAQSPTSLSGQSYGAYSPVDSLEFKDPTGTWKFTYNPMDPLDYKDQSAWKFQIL
Chain of ETV5 (P41161 whole entry): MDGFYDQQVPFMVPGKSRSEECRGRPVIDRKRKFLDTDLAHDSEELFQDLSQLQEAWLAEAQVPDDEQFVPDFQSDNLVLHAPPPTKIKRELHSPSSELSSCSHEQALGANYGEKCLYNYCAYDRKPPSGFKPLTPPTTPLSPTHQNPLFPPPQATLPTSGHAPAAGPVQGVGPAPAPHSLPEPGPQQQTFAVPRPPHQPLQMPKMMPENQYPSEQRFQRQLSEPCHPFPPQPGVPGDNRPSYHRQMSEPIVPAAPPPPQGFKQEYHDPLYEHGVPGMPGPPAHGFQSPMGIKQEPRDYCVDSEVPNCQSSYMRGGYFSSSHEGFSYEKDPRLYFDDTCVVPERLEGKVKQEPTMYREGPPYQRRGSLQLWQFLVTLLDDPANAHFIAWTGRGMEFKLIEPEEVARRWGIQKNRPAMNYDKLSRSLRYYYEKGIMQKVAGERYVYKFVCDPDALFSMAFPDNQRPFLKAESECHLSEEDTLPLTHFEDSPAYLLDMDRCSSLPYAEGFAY
Chain of HSF1 (Q00613 whole entry): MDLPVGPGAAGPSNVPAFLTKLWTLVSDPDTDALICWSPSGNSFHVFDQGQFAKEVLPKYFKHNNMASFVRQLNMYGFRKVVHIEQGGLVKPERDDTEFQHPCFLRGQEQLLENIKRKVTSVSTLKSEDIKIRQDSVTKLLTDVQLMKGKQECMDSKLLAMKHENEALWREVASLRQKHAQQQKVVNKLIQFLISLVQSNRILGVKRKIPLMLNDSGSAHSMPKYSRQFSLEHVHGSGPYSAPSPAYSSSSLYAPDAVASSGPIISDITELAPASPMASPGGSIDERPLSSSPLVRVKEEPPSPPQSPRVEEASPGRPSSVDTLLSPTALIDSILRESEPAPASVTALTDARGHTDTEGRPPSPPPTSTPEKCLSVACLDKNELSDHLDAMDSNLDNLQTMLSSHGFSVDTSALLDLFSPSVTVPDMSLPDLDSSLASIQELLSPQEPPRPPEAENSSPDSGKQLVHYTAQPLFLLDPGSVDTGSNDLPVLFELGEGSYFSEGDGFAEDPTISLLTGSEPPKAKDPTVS

## CCTTCC
FEV
  binding signal: 2.78 fold enrichment (6-mer frequency, TF over GST control)
ETV5
  binding signal: 2.73 fold enrichment (6-mer frequency, TF over GST control)
HSF1
  binding signal: 1.81 fold enrichment (6-mer frequency, TF over GST control)
SPIC
  binding signal: 2.36 fold enrichment (6-mer frequency, TF over GST control)
ELF4
  binding signal: 2.5 fold enrichment (6-mer frequency, TF over GST control)
ELK4
  binding signal: 2.19 fold enrichment (6-mer frequency, TF over GST control)
ETV2
  binding signal: 2.51 fold enrichment (6-mer frequency, TF over GST control)
ELF3
  binding signal: 2.27 fold enrichment (6-mer frequency, TF over GST control)
CRX
  binding signal: 1.26 fold enrichment (6-mer frequency, TF over GST control)
